Measurements: PubChem BioAssay AID588690 (Broad Institute, 2011)
Out of some 2,400 compounds screened, fewer than 10 were called active. Another 1% or so got no clear call; they are omitted. A selection follows. Values without a mark were called inactive.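 How the source made its calls: active means highest replicate activation at or above 34% and every replicate reaching that threshold; inconclusive means meets only one of the two criteria; inactive means meets neither criterion.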

Each molecule was assayed against Protein FosB (Mus musculus) (UniProt P13346) (assay: enhancers of delta FosB homodimer–AP-1 oligo binding – biochemical, fluorescence polarization, TAMRA-CDK5 oligo, cherry-picked samples, confirmation (AID 588690;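 further: higher polarization means more probe DNA bound by delta FosB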)). Conditions: purified delta FosB, at 24.9 µM, stronger effect = higher value, normalised: neutral wells 0, positive control 100.
Protein FosB (Mus musculus), sequence (P13346 whole entry, looked up): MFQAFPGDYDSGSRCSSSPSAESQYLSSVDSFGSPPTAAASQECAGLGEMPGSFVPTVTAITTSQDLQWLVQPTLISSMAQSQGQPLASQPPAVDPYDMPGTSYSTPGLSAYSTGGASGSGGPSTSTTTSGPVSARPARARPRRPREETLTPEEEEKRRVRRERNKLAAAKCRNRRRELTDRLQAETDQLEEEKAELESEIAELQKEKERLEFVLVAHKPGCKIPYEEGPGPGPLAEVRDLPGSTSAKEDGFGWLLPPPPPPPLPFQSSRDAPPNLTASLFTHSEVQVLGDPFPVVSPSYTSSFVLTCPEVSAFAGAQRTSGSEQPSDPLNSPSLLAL

Row | Structure (SMILES) | activation [%]
1 | CN(CC(=O)Nc1ccc(Cl)cc1)C(=O)CNC(=O)c1ccc2ccccc2c1 | 6.82
2 | C#CCOCCOCCOCCNc1nc(N2CCN(C(=O)C([C@@H](C)O)n3cc([C@@H](N)CCCCN)nn3)CC2)nc(N2CCN(C(=O)[C@H](CCCCN)n3cc(CN)nn3)CC2)n1 (stereo partly specified) | -0.353
3 | Cc1nn(Cc2ccc(Cl)cc2)c(Cl)c1/C=N/NC(=O)CNc1ccccc1F | 1.57
4 | Cc1ccc(C)c(NC(=O)C(OC(=O)c2ccc(C)s2)c2ccccc2)c1 (stereo unspecified) | -0.981
5 | Nc1nc(COC(=O)CCC(=O)c2ccc(Cl)cc2)nc(Nc2ccccc2)n1 | 0.207
6 | COc1ccc(Cn2c(=S)[nH]c3cc(C(=O)N4CCCCC4)ccc3c2=O)cc1 | -2.01
7 | COc1ccc(-c2cc(=O)oc3cc(OC(C)C(=O)Nc4ccc(CN5CCOCC5)cc4)ccc23)cc1 (stereo unspecified) | 0.361
8 | Cc1cc(NC(=O)CSc2nc3cc(Cl)ccc3c(=O)n2Cc2ccco2)no1 | 3.74
9 | O=C(Nc1nc(-c2ccc(-c3ccccc3)cc2)cs1)c1cnccn1 | 5.91
10 | O=C(Cn1nnc(-c2ccccc2)n1)NCc1ccc2c(c1)OCO2 | 5.36
11 | Cc1sc2ncnc(N3CCC(C(=O)Nc4nc5ccc(Cl)cc5s4)CC3)c2c1C | 5.08
12 | CC(Sc1nc(-c2ccccc2)cc(C(F)(F)F)n1)C(=O)Nc1ccc2c(c1)OCO2 (stereo unspecified) | 0.405
13 | COc1ccc2nc(/N=C(\N)NC(=O)Nc3ccccc3)nc(C)c2c1 | -5.43
14 | COc1ccc(-n2c(SCC(=O)Nc3sc4c(c3C#N)CCCC4)nnc2-c2ccc(O)cc2)cc1 | 2.22
15 | O=C(Cc1nc2ccccc2[nH]c1=O)c1ccc(Cl)cc1 | 3.64
16 | CCCCNC(=O)C(C)N(CCN(C)C)C(=O)CCCCCN1C(=O)NC(c2ccc(Cl)cc2)C(C(=O)OCc2ccccc2)=C1C (stereo unspecified) | 3.97
17 | O=C(/C=C/c1ccc(F)cc1)NCCNC(=O)/C=C/c1ccc(F)cc1 | 5
18 | COc1cccc(CNC(=O)c2nnn(CC(=O)Nc3cc(C)ccc3C)c2N)c1 | 0.657
19 | CC(=O)Nc1ccc(NC(=O)C(NS(=O)(=O)c2ccc3c(c2)OCCO3)C(C)C)cc1 (stereo unspecified) | 2.35
20 | COc1ccc(NS(=O)(=O)c2ccc(NC(=O)c3ccc(N(C)S(C)(=O)=O)cc3)cc2)cc1 | -1.03
21 | O=C(Nc1ccc2ccccc2c1)/C(=C/c1cccc(Br)c1)NC(=O)c1ccco1 | 5.71
